A selection: hits, their analogues and other compounds. The true share with any hit is near 0.89%.
CBFb-RUNX1 inh: qHTS Assay for Compounds Blocking the Interaction Between CBF-beta and RUNX1 for the Treatment of Acute Myeloid Leukemia | AlphaScreen CBFb-His/RUNX1-biotin binding, biochemical | Potency, µM (titrated, usually from 59.8 µM), without a hit: at the top dose activity, negative = inhibition, most hits filed as inhibitors | 230,000 tested, under 10 active | AID 1477, 2009; also: % of control where 0% means no effect
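Compounds were screened at multiple concentrations against a preformed CBF-beta(His)/RUNX1(biotin) complex (30 nM of each) for 15 min at room temperature, followed by 90 min with nickel and streptavidin beads and AlphaScreen reading.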
MBNL1-CUG inh: qHTS Assay for Inhibitors of MBNL1-poly(CUG) RNA binding; Muscleblind-like protein 1 (Homo sapiens), Q9NR56; TR-FRET MBNL1-His/biotin-(CUG)12 binding, 665/545 ratio; Potency, µM (doses to about 57.5 µM), without a hit: top-dose activity change, negative = inhibition, most hits filed as inhibitors; actives 0.036% (n = 280,000); AID 2675, 2010; active = well fitted inhibition curve with a large enough effect in the signal ratio, with a control signal flat, not every such curve was filed as active; inconclusive = small, poorly fitted or top-dose-only effect, or effect the other way, or a change in a side signal; inactive = no such curve, though single readings can be large or run the other way; the % refers to the signal ratio; also: potency is read from the fitted curve at half-maximal effect; % is scaled to controls: 0 for no effect and ±100 for the full control effect
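Compounds (final 92 nM to 58 uM) are added to His-tagged MBNL1 and biotin-(CUG)12, then terbium anti-His antibody and streptavidin-XL665 (5 nM final). After 60 min at room temperature, the 665/545 nm ratio is read.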
L3MBTL1 inh: qHTS Assay for the Inhibitors of L3MBTL1; AID 485360, 2010; actives 0.66% (n = 230,000); AlphaScreen L3MBTL1–H3K9me1 peptide binding; Lethal(3)malignant brain tumor-like protein 1 (Homo sapiens), Q9Y468; Potency, µM (top dose mostly 57.1 µM), for inactives: at the highest dose activity, negative = inhibition, actives largely listed as inhibitors; also: potency is read from the fitted curve at half-maximal effect; % is scaled to controls: 0 for no effect and ±100 for the full control effect; nearly all actives have a fitted effect of over 60% in size
Target sequence (Q9Y468 whole entry, looked up): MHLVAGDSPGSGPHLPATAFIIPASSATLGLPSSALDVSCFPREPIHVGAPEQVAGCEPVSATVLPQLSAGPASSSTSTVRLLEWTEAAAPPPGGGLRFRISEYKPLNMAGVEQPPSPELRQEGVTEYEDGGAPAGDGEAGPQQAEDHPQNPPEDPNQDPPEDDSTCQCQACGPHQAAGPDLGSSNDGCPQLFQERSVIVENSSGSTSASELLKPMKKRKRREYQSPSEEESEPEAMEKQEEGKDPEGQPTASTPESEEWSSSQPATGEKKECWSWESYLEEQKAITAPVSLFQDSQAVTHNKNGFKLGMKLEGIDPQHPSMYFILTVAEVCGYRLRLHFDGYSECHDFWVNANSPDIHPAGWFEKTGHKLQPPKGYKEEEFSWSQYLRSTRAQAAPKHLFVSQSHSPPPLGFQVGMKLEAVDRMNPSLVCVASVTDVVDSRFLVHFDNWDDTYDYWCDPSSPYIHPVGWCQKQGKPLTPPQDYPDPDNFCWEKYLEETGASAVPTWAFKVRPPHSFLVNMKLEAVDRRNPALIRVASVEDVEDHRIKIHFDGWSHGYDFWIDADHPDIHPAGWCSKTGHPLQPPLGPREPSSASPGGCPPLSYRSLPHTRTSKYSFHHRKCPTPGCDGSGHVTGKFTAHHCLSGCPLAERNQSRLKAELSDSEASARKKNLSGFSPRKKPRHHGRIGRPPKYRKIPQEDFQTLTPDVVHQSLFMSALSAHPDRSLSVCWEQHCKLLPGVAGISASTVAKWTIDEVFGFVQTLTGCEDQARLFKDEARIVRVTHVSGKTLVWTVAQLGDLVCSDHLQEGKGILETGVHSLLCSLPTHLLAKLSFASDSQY
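L3MBTL1 (50 nM) pre-complexed 30 min with biotinylated H3(1-15)K9me1 peptide (75 nM), then compounds added for 30 min at room temperature; AlphaScreen streptavidin donor/nickel chelate acceptor beads (10 ug/mL final) read after 30 min dark incubation.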
Eya2 phos inh: qHTS Assay for Inhibitors of the Phosphatase Activity of Eya2. actives 0.006% (n = 330,000). AID 488837, 2010. Potency, µM (top dose mostly 76.9 µM), for inactives: at the top dose activity, negative = inhibition, usual class: inhibitors. recombinant Eya2, OMFP fluorescence dephosphorylation (OMFP is methylfluorescein phosphate); also: potency is read from the fitted curve at half-maximal effect; % is scaled to controls: 0 for no effect and ±100 for the full control effect
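Eya2 (0.2 uM) preincubated 10 min at ambient with compound, then OMFP substrate added at 50 uM; 10 min reaction in 50 mM HEPES pH 7.5, 50 mM NaCl, 5 uM MgCl2, 0.05% BSA, 1 mM DTT. Fluorescence read at Ex 485/Em 525 nm.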
Six1-Eya2 blk: qHTS Assay for Inhibitors of the Six1/Eya2 Interaction | Homeobox protein SIX1 (Homo sapiens) + Protein phosphatase EYA2 (Homo sapiens), … | AlphaScreen GST-Six1/His-Eya2 binding, biochemical; stronger effect = lower value | activity change, % (test concentration not listed) | actives 0.56% (n = 360,000) | AID 651725, 2012; in the data active = activity change below about -65%; inconclusive = mostly about -30% to -63%; also: % is scaled to controls: 0 for no effect and ±100 for the full control effect
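AlphaScreen with GST-Six1 and His-Eya2 (5X mix: 250 nM and 500 nM), glutathione donor and nickel acceptor beads; buffer 50 mM Tris pH 8.0, 300 mM NaCl, 1 mM TCEP; 1 h at 37 C in the dark.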
CtBP-E1A inh: qHTS Assay for Inhibitors of the CtBP/E1A Interaction; activity change, % (test concentration not listed); AlphaScreen GST-E1A/His-CtBP binding, 1536-well; stronger effect = lower value; CtBP / adenovirus E1A interaction (AlphaScreen); actives 0.49% (n = 340,000); in the data active = activity change below about -65%; inconclusive = mostly about -30% to -63%; also: % is scaled to controls: 0 for no effect and ±100 for the full control effect
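Protein mix (5X: 125 nM each GST-E1A, His-CtBP) was incubated with pinned compound 2 h at 37 deg C in dark, in 50 mM Tris pH 8.0 buffer with 300 mM NaCl. Glutathione donor and nickel acceptor beads followed; AlphaScreen signal read after 1 h.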
The depositor's hits bear a star; ? = inconclusive; · = no result shown; [ ] = remark or other dose. Unless noted, calls follow the shape of the dose curve; as a rule, active = well fitted curve in the direction sought with a large enough effect; inconclusive = small, poorly fitted or top-dose-only effect, or another doubt; inactive = no such curve, though single readings can be large; an effect the other way counts as inactive or inconclusive.

SMILES	CBFb-RUNX1 inh	MBNL1-CUG inh	L3MBTL1 inh	Eya2 phos inh	Six1-Eya2 blk	CtBP-E1A inh
O=[N+]([O-])c1ccc(Cl)c(/C=N/n2c(-c3ccncc3)n[nH]c2=S)c1	0%	?	·	-2%	-79*	-73*
C=CCn1c(SCC(=O)Nc2ccc3c(c2)OCO3)nnc1-c1cc(Br)ccc1O	-10%	-4%	·	·	-85*	-92*
CCOc1ccccc1-n1c(SCC(N)=O)nnc1-c1ccc(O)cc1	6%	-13%	16%	-13%	-90*	-90*
C=C1CC[C@@]23CC[C@]4(C)[C@@](OC2=O)([C@@H]3C1)[C@H]1O[C@H]1C1[C@@]2(C)CC[C@H](O)C(C)(C)C2CC[C@]14C (stereo partly drawn)	·	·	-5%	10%	-4	2
COc1ccc2c(c1)-c1c(ssc1=S)C(C)(C)N2	8%	?	20µM*	-20%	-19	7
COc1cc2ccnc(C=NO)c2cc1OC	·	·	·	·	-86*	-28
O=C(Nc1ccccc1C(=O)O)c1ccc(NC(=O)C2CCCCC2)cc1	·	8%	·	5%	-83*	-77*
CCOC(=O)c1ccccc1NC(=O)CSc1ccc(-c2ccccn2)nn1	·	-3%	·	24%	-84*	-86*
COCCCNC(=O)CSc1ccsc1[N+](=O)[O-]	10%	?	-7%	2%	10	·
COc1cc(OC)c2c(-c3ccccc3)cc(=O)oc2c1C(CCN1CCCC(C)C1)c1ccc(N(C)C)cc1 (stereo not drawn)	?	8%	·	-20%	-67*	·
COc1ccccc1NC(=O)CCC(=O)Nc1cc(OC)c(NC(=O)c2cccs2)cc1OC	·	4%	·	-6%	-95*	-93*
Cc1ccc(C(=O)NN2C(=O)/C(=C/c3cccn3C)SC2=S)cc1	?	?	?	-1%	-69*	?
Nc1c(N2CCCC2)cc(Cl)c2nonc12	-17%	?	28µM*	21%	7	?
COC(=O)c1ccc(OC(=O)c2cccs2)cc1	-12%	·	41%	-17%	-68*	4
Cc1ccc(CNC(=O)C2CCCN2S(=O)(=O)c2ccc(Cl)cc2)cc1 (stereo not drawn)	·	1%	5%	9%	7	-1
COc1ccc(Br)c(Cn2c(C)c(C(=O)NCc3ccccc3C(F)(F)F)sc2=O)c1	·	·	·	·	-7	0
Cc1ccc2c(CC(=O)NCc3ccc4c(c3)OCO4)coc2c1	1%	-7%	·	15%	-5	-3
CCOC(=O)/C(C#N)=C/c1cccn1-c1ccc(Cl)cc1	28%	5%	-1%	9%	-6	2
COc1ccc(Nc2nc(-c3c(C)nc4ncccn34)cs2)cc1	-1%	?	?	-8%	?	·
O=C(/C=C/c1ccc(Br)o1)NC(c1ccccc1)c1ccccc1	-3%	7%	-10%	3%	-1	-17
CC(=O)NC(c1ccc(C)cc1)c1cc(Cl)c2cccnc2c1O (stereo not drawn)	·	4%	13%	-2%	?	-74*
CC(=O)N1CC=CC1(CC(C)C)C(=O)O (stereo not drawn)	8%	·	·	·	·	·
Oc1ccc(-c2csc(Nc3cccc4ccccc34)n2)cc1O	·	7%	25µM*	15%	-18	-10
CC(C)CC(=O)Nc1ncc([N+](=O)[O-])s1	4%	?	·	1%	5	-1
COc1cccc(-c2cc(C(=O)Nc3cccnc3Cl)no2)c1	·	14%	·	-12%	7	17
SMILES	CBFb-RUNX1 inh	MBNL1-CUG inh	L3MBTL1 inh	Eya2 phos inh	Six1-Eya2 blk	CtBP-E1A inh
O=[N+]([O-])c1ccc(O)c(/C=N/NC2=NS(=O)(=O)c3ccccc32)c1	·	?	?	-20%	-70*	-70*
O=c1ccc2[n+]([O-])c3ccc(O)cc3oc-2c1	·	·	3.2µM*	-11%	-6	-5
CC(=O)NC(c1ccccc1)c1cc([N+](=O)[O-])c2cccnc2c1O (stereo not drawn)	6%	9%	7.1µM*	-1%	-94*	-91*
CN1CCN(c2ccc(CNC(=O)C3(C)Cc4c(-c5ccccc5)ccnc4O3)cc2)CC1 (stereo not drawn)	·	·	·	·	-12	-20
O=C(/C=C/c1ccco1)Oc1ccc(C(=S)N2CCOCC2)cc1	-4%	?	·	-27%	-89*	-93*
Cc1onc(-c2ccccc2)c1C(=O)NC(=S)NNC(=O)c1ccc(O)cc1O	·	-6%	-21%	-8%	-93*	-14
O=C(CCC(=O)N(CC(=O)NC1CCCC1)Cc1ccccc1Cl)Nc1nccs1	·	-2%	·	3%	2	-9
Cc1cc(NC(=O)CSc2nnc(-c3ccc(O)cc3)o2)no1	-24%	-3%	-11%	5%	?	-29
COc1ccccc1N(C)S(=O)(=O)c1ccc(C(=O)Nc2cccc(S(=O)(=O)N3CCOCC3)c2)cc1	·	·	·	·	-2	2
CC1CCc2sc(NC(=O)c3ccc(N4C(=O)CCC4=O)cc3)c(C(N)=O)c2C1 (stereo not drawn)	·	2%	·	5%	-2	2
Cc1ccc(NC(=O)NC(=O)CSc2nnc(-c3ccc(Cl)cc3Cl)n2N)c(C)c1	-9%	-9%	-14%	13%	3	6
COc1ccc2ccccc2c1/C=N/NC(=O)c1sc(N)c(C#N)c1C	-9%	·	2%	-1%	-7	-2
COc1ccccc1NC(=O)CN1C(=O)COc2ccc(S(=O)(=O)N3CCOCC3)cc21	·	-6%	·	6%	6	-3
COc1ccc2oc(C(=O)Nc3nc(-c4ccccn4)cs3)c(C)c2c1	·	·	25µM*	2%	?	-1
Cc1ccc2nc(-c3ccncc3)c(Nc3ccccc3)n2c1	9%	·	-8%	-14%	8	-2
O=C(Oc1c(Cl)cc(Cl)c2cccnc12)c1cccc([N+](=O)[O-])c1	?	22%	?	-4%	-88*	-98*
COC(=O)c1sc(C(=O)OC)c(C(=O)OC)c1C(=O)OC	12%	8%[11.5 µM]	-11%	-4%	-1	9
